Data from PubChem BioAssay (EPA / NIEHS).
Values joined by “and” are separate entries in the source; they are usually repeats but may differ in a detail not shown here. Identical values can stand only once. Some compounds were tested as several samples or in several runs, with calls that do not always agree. Active and inactive are the calls of the source. How the source made its calls: active means hit-call score of the fitted dose curve at least 0.9, where 1 is the maximum; inactive means score below 0.9.

Columns and labels:
[1] = ATG_CRE_CIS: Attagene CIS-FACTORIAL HepG2 Assay for human cAMP Responsive Element (CRE) binding protein 3 (AID 2282926); settings: HepG2 CRE cis-reporter, Attagene multiplexed mRNA; actives raise or lower the signal
Summary of the method: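 Transfected HepG2 were treated for 24 hours, then RNA was extracted and reporter cDNA amplified with sequence-specific primers. Labelled fragments were separated by capillary electrophoresis, and the CRE signal was fitted bidirectionally with DMSO as baseline.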

[2] = molecular target: CCAAT/enhancer-binding protein beta (Homo sapiens) (UniProt P17676); assay: ATG_C_EBP_CIS: Attagene CIS-FACTORIAL HepG2 Assay for human CCAAT/Enhancer Binding Protein (C/EBP) beta (AID 2282927); settings: HepG2 Attagene cis-factorial transcription factor reporter; actives raise or lower the signal
CCAAT/enhancer-binding protein beta (Homo sapiens), sequence (P17676 whole entry, looked up): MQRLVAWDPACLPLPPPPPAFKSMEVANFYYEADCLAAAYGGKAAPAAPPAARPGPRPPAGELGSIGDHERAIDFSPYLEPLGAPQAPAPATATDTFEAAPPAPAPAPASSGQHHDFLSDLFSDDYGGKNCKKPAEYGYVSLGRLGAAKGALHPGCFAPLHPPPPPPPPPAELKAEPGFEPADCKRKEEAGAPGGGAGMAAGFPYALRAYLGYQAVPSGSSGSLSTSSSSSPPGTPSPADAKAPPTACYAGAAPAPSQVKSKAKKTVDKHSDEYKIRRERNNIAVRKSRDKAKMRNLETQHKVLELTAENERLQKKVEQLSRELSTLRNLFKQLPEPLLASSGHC
Summary of the method: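 Changes in reporter mRNA, rather than exogenous chimeric receptor activity, reflect native C/EBP signalling in transfected HepG2 cells dosed for 24 h; transcripts are detected by RT-PCR and capillary electrophoresis.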

[3] = ATG_CMV_CIS: Attagene CIS-FACTORIAL HepG2 Assay for human CMV (Internal Marker) (AID 2282928); settings: HepG2 CMV promoter reporter, transcription factor profiling; actives raise or lower the signal;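 further: endpoint acts as a background internal control marker rather than a target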
Summary of the method: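 CMV internal-marker background readout in transiently transfected HepG2 cells bearing cis-regulated reporter units. Reporter mRNA is measured 24 h after dosing by RT-PCR and capillary electrophoresis, with bidirectional fitting against DMSO.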

[4] = ATG_DR4_LXR_CIS: Attagene CIS-FACTORIAL HepG2 Assay for human Liver X Receptor (LXR), DR4 submotif (AID 2282929); settings: HepG2 Attagene DR4 cis-reporter, mRNA transcription; actives raise or lower the signal
Summary of the method: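 Endogenous factor activity at a DR4 cis-element is read as reporter mRNA in transiently transfected HepG2 cells. Exposure lasts 24 h; transcripts are amplified, fluorescently labelled and sized by capillary electrophoresis, with DMSO as baseline.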

[5] = molecular target: Aryl hydrocarbon receptor (Homo sapiens) (UniProt P35869); assay: ATG_Ahr_CIS: Attagene CIS-FACTORIAL HepG2 Assay for human Aryl Hydrocarbon Receptor (Ahr) (AID 2282930); settings: HepG2 AhR cis-factorial reporter transcription; actives raise or lower the signal
Aryl hydrocarbon receptor (Homo sapiens), sequence (P35869 whole entry, looked up): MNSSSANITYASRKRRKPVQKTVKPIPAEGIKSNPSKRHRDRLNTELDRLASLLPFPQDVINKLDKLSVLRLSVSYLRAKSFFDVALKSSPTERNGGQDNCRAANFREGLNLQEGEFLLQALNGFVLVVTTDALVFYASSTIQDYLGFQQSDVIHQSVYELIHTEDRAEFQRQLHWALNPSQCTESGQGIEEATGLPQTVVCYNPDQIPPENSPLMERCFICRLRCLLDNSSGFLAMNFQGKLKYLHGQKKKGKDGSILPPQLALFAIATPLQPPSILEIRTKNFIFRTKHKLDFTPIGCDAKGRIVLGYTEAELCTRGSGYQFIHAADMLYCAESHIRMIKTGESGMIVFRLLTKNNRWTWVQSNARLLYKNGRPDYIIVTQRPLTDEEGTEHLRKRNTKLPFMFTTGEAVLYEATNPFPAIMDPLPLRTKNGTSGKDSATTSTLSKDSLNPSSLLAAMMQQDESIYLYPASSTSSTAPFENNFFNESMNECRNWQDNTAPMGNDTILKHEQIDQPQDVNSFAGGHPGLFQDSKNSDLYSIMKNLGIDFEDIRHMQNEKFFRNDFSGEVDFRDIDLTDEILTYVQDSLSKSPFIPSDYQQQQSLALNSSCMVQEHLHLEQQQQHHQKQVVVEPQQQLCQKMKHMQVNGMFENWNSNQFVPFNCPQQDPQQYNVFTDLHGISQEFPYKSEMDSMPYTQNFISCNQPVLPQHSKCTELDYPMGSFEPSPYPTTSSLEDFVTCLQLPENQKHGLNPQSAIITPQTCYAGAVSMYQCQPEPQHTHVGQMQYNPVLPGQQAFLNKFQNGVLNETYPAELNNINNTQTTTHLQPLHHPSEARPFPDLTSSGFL
Summary of the method: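 HepG2, transient MRTU (cis) transfection, 24 h exposure. RNA → cDNA → PCR → 6-FAM primer extension → HpaI 2 h 37 C → CE. Fit: bidirectional, DMSO baseline.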

[6] = ATG_AP_1_CIS: Attagene CIS-FACTORIAL HepG2 Assay for human Activator Protein 1 (AP-1) (AID 2282931); settings: HepG2 Attagene cis-factorial AP-1 reporter mRNA; actives raise or lower the signal
Summary of the method: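 Fluorescence of labelled PCR fragments separated by capillary electrophoresis gives reporter mRNA levels. HepG2 with transfected cis-regulated reporter units, 24 h exposure; DMSO serves as baseline for bidirectional curve fits.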

[7] = ATG_AP_2_CIS: Attagene CIS-FACTORIAL HepG2 Assay for human Activator Protein 2 (AP-2) (AID 2282932); settings: HepG2 AP-2 cis-reporter, Attagene transcription factor profiling; actives raise or lower the signal
Summary of the method: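 Step one: transient transfection of HepG2 with reporter transcription units. Step two: 24 h chemical exposure. Step three: RNA extraction, RT-PCR, labelled fragment analysis by capillary electrophoresis; DMSO serves as baseline.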

[8] = ATG_BRE_CIS: Attagene CIS-FACTORIAL HepG2 Assay for human Bone Morphogenetic Protein (BMP) Response Element (BRE) (AID 2282933); settings: HepG2 BMP response element reporter, Attagene transcription factor profiling; actives raise or lower the signal
Summary of the method: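 A HepG2 multiplex reporter system measured inducible reporter mRNA 24 h post-dosing. Detection: RT-PCR, 6-FAM primer extension, HpaI digestion, capillary electrophoresis. Activity fitted bidirectionally relative to DMSO.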

[9] = molecular target: Retinoic acid receptor alpha (Homo sapiens) (UniProt P10276); assay: ATG_DR5_RAR_CIS: Attagene CIS-FACTORIAL HepG2 Assay for human Retinoic Acid Receptor Alpha (RARE), DR5 submotif (AID 2282934); settings: HepG2 Attagene cis-factorial RARE DR5 reporter, mRNA; actives raise or lower the signal;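 on AC50: reporter responds to endogenous RAR alpha beta and gamma in HepG2 not RARA alone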
Retinoic acid receptor alpha (Homo sapiens), sequence (P10276 whole entry, looked up): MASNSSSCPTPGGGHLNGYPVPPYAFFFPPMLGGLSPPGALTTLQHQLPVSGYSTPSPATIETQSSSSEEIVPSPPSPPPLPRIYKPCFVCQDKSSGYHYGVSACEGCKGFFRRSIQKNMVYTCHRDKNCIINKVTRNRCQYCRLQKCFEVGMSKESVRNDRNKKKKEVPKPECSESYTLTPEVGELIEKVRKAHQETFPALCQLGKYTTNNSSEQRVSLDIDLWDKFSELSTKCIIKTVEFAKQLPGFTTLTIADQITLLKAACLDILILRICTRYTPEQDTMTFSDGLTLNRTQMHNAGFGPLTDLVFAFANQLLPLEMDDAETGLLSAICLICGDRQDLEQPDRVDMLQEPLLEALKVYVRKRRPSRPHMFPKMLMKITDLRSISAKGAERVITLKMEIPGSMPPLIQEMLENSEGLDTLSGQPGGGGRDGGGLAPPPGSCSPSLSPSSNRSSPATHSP
Summary of the method: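 HepG2, transient cis-reporter transfection, 24 h exposure. mRNA readout: RT-PCR, FAM label, HpaI cut, capillary electrophoresis. DMSO baseline, gain/loss fitting.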

[10] = molecular target: Transcription factor E2F1 (Homo sapiens) (UniProt Q01094); assay: ATG_E2F_CIS: Attagene CIS-FACTORIAL HepG2 Assay for human E2F Transcription Factor 1 (AID 2282935); settings: HepG2 Attagene cis-reporter, E2F reporter RNA transcripts; actives raise or lower the signal
Transcription factor E2F1 (Homo sapiens), sequence (Q01094 whole entry, looked up): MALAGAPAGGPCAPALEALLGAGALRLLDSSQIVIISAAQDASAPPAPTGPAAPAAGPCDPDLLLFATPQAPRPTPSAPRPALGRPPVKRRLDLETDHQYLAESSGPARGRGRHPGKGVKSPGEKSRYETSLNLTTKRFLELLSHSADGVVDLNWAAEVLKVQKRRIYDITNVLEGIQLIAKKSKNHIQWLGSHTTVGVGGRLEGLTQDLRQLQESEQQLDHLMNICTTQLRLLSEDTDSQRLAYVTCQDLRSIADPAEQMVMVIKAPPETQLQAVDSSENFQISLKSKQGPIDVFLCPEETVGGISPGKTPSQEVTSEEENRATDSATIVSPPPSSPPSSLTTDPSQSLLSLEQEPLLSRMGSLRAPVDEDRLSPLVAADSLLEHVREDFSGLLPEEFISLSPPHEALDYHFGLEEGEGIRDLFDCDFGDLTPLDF
Summary of the method: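 Total RNA from 24 h-treated, reporter-transfected HepG2 cells undergoes DNase I treatment, oligo(dT) reverse transcription, PCR and 6-FAM primer extension before capillary electrophoresis.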

[11] = ATG_E_Box_CIS: Attagene CIS-FACTORIAL HepG2 Assay for human Enhancer Box (E-box) (AID 2282936); settings: HepG2 E-box cis-reporter transcription, actives raise or lower the signal
Summary of the method: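 DMSO served as negative control and baseline for bidirectional fitting. Human hepatoma HepG2 cells, transiently transfected with cis-reporter constructs, were dosed 24 h; reporter mRNA read by RT-PCR and capillary electrophoresis.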

[12] = ATG_M_61_CIS: Attagene CIS-FACTORIAL HepG2 Assay for M61 Transcription Factor (Internal Marker) (AID 2282937); settings: HepG2 Attagene CIS-FACTORIAL M61 internal marker reporter; actives raise or lower the signal
Summary of the method: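 This endpoint serves as an internal background control within a multiplexed HepG2 cis-reporter panel. Cells are exposed for 24 h; reporter mRNA is amplified, fluorescently labelled and sized by capillary electrophoresis, with DMSO as negative control.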

[13] = ATG_EGR_CIS: Attagene CIS-FACTORIAL HepG2 Assay for human Early Growth Response 1 (EGR1) (AID 2282938); settings: HepG2 Attagene CIS-FACTORIAL EGR reporter mRNA; actives raise or lower the signal
Summary of the method: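 HepG2, transient MRTU transfection (cis promoters), 24 h compound. RNA → RT (oligo-dT) → PCR → 6-FAM labelling → HpaI cut → CE fluorescence. Bidirectional fit, DMSO baseline.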

[14] = ATG_M_19_CIS: Attagene CIS-FACTORIAL HepG2 Assay for M19 Transcription Factor (Internal Marker) (AID 2282939); settings: HepG2 Attagene CIS-FACTORIAL M19 internal marker reporter; actives raise or lower the signal
Summary of the method: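 Chemical-treated HepG2 (24 h) with MRTU constructs; reporter transcripts detected by fluorescent RT-PCR fragment analysis on capillary electrophoresis. Internal background marker, DMSO as baseline.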

[15] = ATG_ERE_CIS: Attagene CIS-FACTORIAL HepG2 Assay for Estrogen Response Element (ERE) (AID 2282940); settings: HepG2 ERE cis-reporter, Attagene RNA transcript; actives raise or lower the signal
Summary of the method: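 Human liver cells (HepG2) bearing transiently transfected, promoter-regulated reporter units were exposed 24 h. Reporter mRNA induction was detected by capillary electrophoresis of labelled RT-PCR products and fitted bidirectionally to DMSO.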

[16] = ATG_Ets_CIS: Attagene CIS-FACTORIAL HepG2 Assay for human Erythroblast Transformation Specific (ETS) (AID 2282941); settings: HepG2 ETS cis-reporter transcription, actives raise or lower the signal
Summary of the method: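 HepG2 cells transfected with multiple cis-regulated reporter units measuring endogenous ETS-driven transcription, 24 h after dosing. Reporter mRNA quantified by RT-PCR with capillary electrophoresis; bidirectional fit relative to DMSO.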

[17] = molecular target: Hepatocyte nuclear factor 3-beta (Homo sapiens) (UniProt Q9Y261); assay: ATG_FoxA2_CIS: Attagene CIS-FACTORIAL HepG2 Assay for human Forkhead box A2 (FOXA2) (AID 2282942); settings: HepG2 cis-reporter transcription factor activity, 24 h; actives raise or lower the signal
Hepatocyte nuclear factor 3-beta (Homo sapiens), sequence (Q9Y261 whole entry, looked up): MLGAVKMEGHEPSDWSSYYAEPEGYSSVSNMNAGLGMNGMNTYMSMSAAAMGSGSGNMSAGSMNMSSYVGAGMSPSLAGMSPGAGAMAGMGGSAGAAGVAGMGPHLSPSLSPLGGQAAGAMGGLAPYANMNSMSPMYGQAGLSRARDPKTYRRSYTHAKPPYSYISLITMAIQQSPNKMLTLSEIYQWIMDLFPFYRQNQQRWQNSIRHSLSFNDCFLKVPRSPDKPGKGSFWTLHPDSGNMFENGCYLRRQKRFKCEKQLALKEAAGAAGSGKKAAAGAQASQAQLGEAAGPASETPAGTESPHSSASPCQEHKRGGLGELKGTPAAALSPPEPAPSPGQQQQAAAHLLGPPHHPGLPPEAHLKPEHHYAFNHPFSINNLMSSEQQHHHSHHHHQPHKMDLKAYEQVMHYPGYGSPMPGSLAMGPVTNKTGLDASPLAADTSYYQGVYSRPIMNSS
Summary of the method: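 Cells: HepG2, transient multiplex reporter transfection. Exposure 24 h. Detection: reporter-specific RT-PCR, fluorescent labelling, restriction digest, capillary electrophoresis. Analysis: bidirectional curve fit, DMSO as negative control.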

[18] = ATG_FoxO_CIS: Attagene CIS-FACTORIAL HepG2 Assay for human Forkhead box O (FoxO) (AID 2282943); settings: HepG2 Attagene cis-reporter, FoxO element, mRNA; actives raise or lower the signal
Summary of the method: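 Human hepatoma HepG2 cells carry transiently introduced reporter transcription units controlled by cis promoter elements. Chemical treatment lasted 24 h, and mRNA signal was compared with DMSO.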

[19] = ATG_GATA_CIS: Attagene CIS-FACTORIAL HepG2 Assay for human GATA Binding Protein (AID 2282944); settings: HepG2 GATA cis-element reporter, Attagene multiplex mRNA; actives raise or lower the signal
Summary of the method: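 Transfected cis-reporter HepG2 cells were treated with chemicals for 24 hours. Total RNA was then converted to cDNA, amplified with reporter-specific primers and analysed by fluorescent capillary electrophoresis, using DMSO-treated wells as baseline.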

[20] = APR_HepG2_NuclearSize_72hr: Apredica 72-hour HepG2 Assay for Nuclear Size (AID 2282925); settings: high-content imaging, actives raise or lower the signal
Summary of the method: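 HepG2; cpd 0.39–200 uM, 10 conc, duplicate; 72 h; DMSO 0.5% v/v; fix 3.7% formaldehyde 30 min RT; Triton permeabilization; Hoechst 2 ug/mL; HCS imaging 20x; nuclear diameter; gain/loss fit vs DMSO.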

Measured: AC50

O=[N+]([O-])c1cc(N(CCO)CCO)ccc1NCCO
not listed: [20]
inactive: all other assays above

c1ccc(Sc2ccccc2)cc1
active: [15] 63.5 µM
not listed: [12] | [20]
inactive: all other assays above

O=S1(=O)CC=CC1
not listed: [16] | [20]
inactive: all other assays above

CCCCCCCC1CCCC1=O (stereo not given)
not listed: [20]
inactive: all other assays above

OCCN1CCOCC1
active: [15] 21.4 µM
not listed: [20]
inactive: all other assays above

C#C[C@]1(O)CC[C@H]2[C@@H]3CCc4cc(O)ccc4[C@H]3CC[C@@]21C
inactive: [20] | [1] | [2] | [3] | [5] | [7] | [8] | [9] | [10] | [11] | [12] | [13] | [14] | [16] | [17] | [18] | [19]
active: [1] 66.9 µM and 26.4 µM and 37 µM | [2] 158 µM | [3] 26.4 µM and 26 µM and 26.2 µM | [5] 19.8 µM and 9.23 µM | [7] 167 µM and 46.7 µM | [8] 75.6 µM and 48.6 µM | [9] 61 µM and 81.7 µM and 24.8 µM | [10] 60.4 µM | [11] 41.2 µM and 29.9 µM | [14] 171 µM | [16] 100 µM | [18] 180 µM and 72.5 µM and 50.9 µM | [19] 139 µM and 142 µM

CC(C)C(=O)c1ccccc1
active: [15] 0.5 µM
not listed: [20]
inactive: all other assays above

COc1ccccc1NC(=O)CC(C)=O
active: [5] 34.8 µM
not listed: [12] | [16] | [20]
inactive: all other assays above

CC(=O)CC(C)(C)C1CCCCC1
not listed: [20]
inactive: all other assays above

CCCCOC(=O)C(C)OC(=O)CCC (stereo not given)
not listed: [20]
inactive: all other assays above

O=c1cc(-c2ccc(O)cc2)oc2cc(O)cc(O)c12
active: [1] 26 µM | [2] 16.8 µM | [3] 6.31 µM | [4] 7.83 µM | [6] 64.3 µM | [13] 10.1 µM | [15] 1.18 µM
not listed: [16] | [20]
inactive: all other assays above
